# Measurements taken from the supplement of paper PMC9694430.
# Test system: LOC_OS01G51400-cb002
# Test: thermal shift delta Tm vs DMSO control; higher = stronger stabilization (binding)
# Conditions: 12.5 µM; protein concentration 2 µM
# How it was run: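 Purified, E. coli-expressed rice kinase domain constructs were tested by differential scanning fluorimetry in 96-well plates: 19.5 μl of 2 μM kinase in 100 mM potassium phosphate pH 7.5, 150 mM NaCl, 10% glycerol, 5 × SYPRO Orange, plus compound in DMSO. Fluorescence was read from 25°C to 95°C at 0.05°C/s. Melting temperatures came from Boltzmann fits, and the shift is the triplicate mean relative to protein with DMSO alone.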
row,SMILES,thermal shift delta Tm [°C]
1,CCNC(=O)Nc1ccc(-c2nc(N3CCOC[C@@H]3C)c3c(n2)C(C)(C)S(=O)(=O)C3)cc1,0.22
2,CN1CCN(c2ccc(OC(F)(F)F)c(Nc3ncc4c(n3)-c3c(c(C(N)=O)nn3CCO)CC4)c2)CC1,0.17
3,C[C@@H](Oc1cc(-n2cnc3ccc(CN4CCN(C)CC4)cc32)sc1C(N)=O)c1ccccc1C(F)(F)F,-0.17
4,COc1cc(OC)cc(-c2cc3cnc(N)nc3nc2NC(=O)NC(C)(C)C)c1,0.05
5,COC(=O)c1ccc2c(c1)NC(=O)/C2=C(\Nc1ccc(N(C)C(=O)CN2CCN(C)CC2)cc1)c1ccccc1 [Nintedanib (BIBF 1120)],0.18
6,"Cc1[nH]c(/C=C2\C(=O)Nc3ccccc32)c(C)c1CCC(=O)O [Orantinib (TSU-68, SU6668)]",0.2
7,NC1(c2ccc(-c3nc4ccn5c(=O)[nH]nc5c4cc3-c3ccccc3)cc2)CCC1,-0.13
8,N#Cc1ccc2[nH]c(O)c(-c3ccc(CN4CCOCC4)cn3)c2c1,0.34
9,C=C[C@@](C)(/C=C/c1ccc(O)cc1)CCC=C(C)C [Bakuchiol],0.52
10,Cn1cnc2c(F)c(Nc3ccc(Br)cc3F)c(C(=O)NOCCO)cc21,0.53
11,CC(C)(C)c1nc(-c2ccc(NC(=O)Nc3cccc(C(F)(F)F)c3)c3ccccc23)c2c(N)nccn12 [kira6],0.79
12,CC1=C(C(=O)Nc2cc3cn[nH]c3cc2F)C(c2ccc(C(F)(F)F)cc2)CC(=O)N1 (stereo not drawn),-0.23
13,Cc1cn(-c2cc(NC(=O)c3ccc(C)c(Nc4nccc(-c5cnccn5)n4)c3)cc(C(F)(F)F)c2)cn1 [Radotinib],0.16
